# Results: the supplement of paper PMC4466140
# Target: AgAbp1
# Assay: SPOT peptide array binding signal intensity (averaged, normalized) (arbitrary units (background-subtracted, floor 0; scale differs between SH3 domains)); higher = stronger binding of the SH3 domain to the peptide
# Procedure: (§1)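 GST-tagged SH3 domains from S. cerevisiae (Sc), A. gossypii (Ag), C. albicans (Ca) and S. pombe (Sp) were incubated at 10 ug/ml overnight at 4 C on cellulose SPOT membranes carrying 292 synthetic 15-mer peptides mined from the S. cerevisiae proteome (cysteines replaced by serines). Binding was detected with anti-GST antibody, HRP secondary and chemiluminescence, quantified with Genespotter, and reported as normalized spot intensities averaged over biological replicates.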
row,Binder,SPOT peptide array binding signal intensity
1,RKRRTHLRLPLIRSN,23

# Target: AgBbc1
# Assay: as above
# Procedure: as §1
row,Binder,SPOT peptide array binding signal intensity
1,RKRRTHLRLPLIRSN,105

# Target: AgBem1-D1
# Assay: as above
# Procedure: as §1
row,Binder,SPOT peptide array binding signal intensity
1,RKRRTHLRLPLIRSN,130

# Target: AgBzz1-D1
# Assay: as above
# Procedure: as §1
row,Binder,SPOT peptide array binding signal intensity
1,RKRRTHLRLPLIRSN,2

# Target: AgBzz1-D2
# Assay: as above
# Procedure: as §1
row,Binder,SPOT peptide array binding signal intensity
1,RKRRTHLRLPLIRSN,34.5

# Target: AgCyk3
# Assay: as above
# Procedure: as §1
row,Binder,SPOT peptide array binding signal intensity
1,RKRRTHLRLPLIRSN,2

# Target: AgFus1
# Assay: as above
# Procedure: as §1
row,Binder,SPOT peptide array binding signal intensity
1,RKRRTHLRLPLIRSN,1070

# Target: AgHof1
# Assay: as above
# Procedure: as §1
row,Binder,SPOT peptide array binding signal intensity
1,RKRRTHLRLPLIRSN,107

# Target: AgHse1
# Assay: as above
# Procedure: as §1
row,Binder,SPOT peptide array binding signal intensity
1,RKRRTHLRLPLIRSN,1100

# Target: AgLsb1
# Assay: as above
# Procedure: as §1
row,Binder,SPOT peptide array binding signal intensity
1,RKRRTHLRLPLIRSN,≤ 0

# Target: AgLsb4
# Assay: as above
# Procedure: as §1
row,Binder,SPOT peptide array binding signal intensity
1,RKRRTHLRLPLIRSN,137

# Target: AgMyo5
# Assay: as above
# Procedure: as §1
row,Binder,SPOT peptide array binding signal intensity
1,RKRRTHLRLPLIRSN,0.5

# Target: AgNbp2
# Assay: as above
# Procedure: as §1
row,Binder,SPOT peptide array binding signal intensity
1,RKRRTHLRLPLIRSN,63.8

# Target: AgRvs167
# Assay: as above
# Procedure: as §1
row,Binder,SPOT peptide array binding signal intensity
1,RKRRTHLRLPLIRSN,2.83

# Target: AgSho1
# Assay: as above
# Procedure: as §1
row,Binder,SPOT peptide array binding signal intensity
1,RKRRTHLRLPLIRSN,37.5

# Target: AgSla1-D1-D2
# Assay: as above
# Procedure: as §1
row,Binder,SPOT peptide array binding signal intensity
1,RKRRTHLRLPLIRSN,29.5

# Target: AgSla1-D3
# Assay: as above
# Procedure: as §1
row,Binder,SPOT peptide array binding signal intensity
1,RKRRTHLRLPLIRSN,2.25

# Target: CaAbp1-D1
# Assay: as above
# Procedure: as §1
row,Binder,SPOT peptide array binding signal intensity
1,RKRRTHLRLPLIRSN,243

# Target: CaAbp1-D2
# Assay: as above
# Procedure: as §1
row,Binder,SPOT peptide array binding signal intensity
1,RKRRTHLRLPLIRSN,301

# Target: CaBbc1
# Assay: as above
# Procedure: as §1
row,Binder,SPOT peptide array binding signal intensity
1,RKRRTHLRLPLIRSN,211

# Target: CaBem1-D1
# Assay: as above
# Procedure: as §1
row,Binder,SPOT peptide array binding signal intensity
1,RKRRTHLRLPLIRSN,41.5

# Target: CaBzz1-D1
# Assay: as above
# Procedure: as §1
row,Binder,SPOT peptide array binding signal intensity
1,RKRRTHLRLPLIRSN,73.5

# Target: CaBzz1-D2
# Assay: as above
# Procedure: as §1
row,Binder,SPOT peptide array binding signal intensity
1,RKRRTHLRLPLIRSN,71

# Target: CaCyk3
# Assay: as above
# Procedure: as §1
row,Binder,SPOT peptide array binding signal intensity
1,RKRRTHLRLPLIRSN,20

# Target: CaFus1
# Assay: as above
# Procedure: as §1
row,Binder,SPOT peptide array binding signal intensity
1,RKRRTHLRLPLIRSN,1220

# Target: CaHof1
# Assay: as above
# Procedure: as §1
row,Binder,SPOT peptide array binding signal intensity
1,RKRRTHLRLPLIRSN,0.25

# Target: CaHse1
# Assay: as above
# Procedure: as §1
row,Binder,SPOT peptide array binding signal intensity
1,RKRRTHLRLPLIRSN,29.6

# Target: CaLsb1
# Assay: as above
# Procedure: as §1
row,Binder,SPOT peptide array binding signal intensity
1,RKRRTHLRLPLIRSN,≤ 0

# Target: CaLsb4
# Assay: as above
# Procedure: as §1
row,Binder,SPOT peptide array binding signal intensity
1,RKRRTHLRLPLIRSN,85

# Target: CaMyo5
# Assay: as above
# Procedure: as §1
row,Binder,SPOT peptide array binding signal intensity
1,RKRRTHLRLPLIRSN,0.5

# Target: CaNbp2
# Assay: as above
# Procedure: as §1
row,Binder,SPOT peptide array binding signal intensity
1,RKRRTHLRLPLIRSN,406

# Target: CaRvs167
# Assay: as above
# Procedure: as §1
row,Binder,SPOT peptide array binding signal intensity
1,RKRRTHLRLPLIRSN,19

# Target: CaRvs167-3
# Assay: as above
# Procedure: as §1
row,Binder,SPOT peptide array binding signal intensity
1,RKRRTHLRLPLIRSN,42

# Target: CaSho1
# Assay: as above
# Procedure: as §1
row,Binder,SPOT peptide array binding signal intensity
1,RKRRTHLRLPLIRSN,478

# Target: CaSla1-D1-D2
# Assay: as above
# Procedure: as §1
row,Binder,SPOT peptide array binding signal intensity
1,RKRRTHLRLPLIRSN,≤ 0

# Target: CaSla1-D3
# Assay: as above
# Procedure: as §1
row,Binder,SPOT peptide array binding signal intensity
1,RKRRTHLRLPLIRSN,4.62

# Target: ScAbp1
# Assay: as above
# Procedure: as §1
row,Binder,SPOT peptide array binding signal intensity
1,RKRRTHLRLPLIRSN,27

# Target: ScBbc1
# Assay: as above
# Procedure: as §1
row,Binder,SPOT peptide array binding signal intensity
1,RKRRTHLRLPLIRSN,31.1

# Target: ScBem1-D1
# Assay: as above
# Procedure: as §1
row,Binder,SPOT peptide array binding signal intensity
1,RKRRTHLRLPLIRSN,61.2

# Target: ScBzz1-D1
# Assay: as above
# Procedure: as §1
row,Binder,SPOT peptide array binding signal intensity
1,RKRRTHLRLPLIRSN,15.5

# Target: ScBzz1-D2
# Assay: as above
# Procedure: as §1
row,Binder,SPOT peptide array binding signal intensity
1,RKRRTHLRLPLIRSN,21.2

# Target: ScCyk3
# Assay: as above
# Procedure: as §1
row,Binder,SPOT peptide array binding signal intensity
1,RKRRTHLRLPLIRSN,98

# Target: ScFus1
# Assay: as above
# Procedure: as §1
row,Binder,SPOT peptide array binding signal intensity
1,RKRRTHLRLPLIRSN,573

# Target: ScHof1
# Assay: as above
# Procedure: as §1
row,Binder,SPOT peptide array binding signal intensity
1,RKRRTHLRLPLIRSN,2.75

# Target: ScHse1
# Assay: as above
# Procedure: as §1
row,Binder,SPOT peptide array binding signal intensity
1,RKRRTHLRLPLIRSN,1680

# Target: ScLsb1
# Assay: as above
# Procedure: as §1
row,Binder,SPOT peptide array binding signal intensity
1,RKRRTHLRLPLIRSN,0.25

# Target: ScLsb2
# Assay: as above
# Procedure: as §1
row,Binder,SPOT peptide array binding signal intensity
1,RKRRTHLRLPLIRSN,1

# Target: ScLsb3
# Assay: as above
# Procedure: as §1
row,Binder,SPOT peptide array binding signal intensity
1,RKRRTHLRLPLIRSN,532

# Target: ScLsb4
# Assay: as above
# Procedure: as §1
row,Binder,SPOT peptide array binding signal intensity
1,RKRRTHLRLPLIRSN,29.8

# Target: ScMyo3
# Assay: as above
# Procedure: as §1
row,Binder,SPOT peptide array binding signal intensity
1,RKRRTHLRLPLIRSN,≤ 0

# Target: ScMyo5
# Assay: as above
# Procedure: as §1
row,Binder,SPOT peptide array binding signal intensity
1,RKRRTHLRLPLIRSN,0.625

# Target: ScNbp2
# Assay: as above
# Procedure: as §1
row,Binder,SPOT peptide array binding signal intensity
1,RKRRTHLRLPLIRSN,164

# Target: ScPex13
# Assay: as above
# Procedure: as §1
row,Binder,SPOT peptide array binding signal intensity
1,RKRRTHLRLPLIRSN,1.12

# Target: ScRvs167
# Assay: as above
# Procedure: as §1
row,Binder,SPOT peptide array binding signal intensity
1,RKRRTHLRLPLIRSN,16.8

# Target: ScSho1
# Assay: as above
# Procedure: as §1
row,Binder,SPOT peptide array binding signal intensity
1,RKRRTHLRLPLIRSN,1440

# Target: ScSla1-D1-D2
# Assay: as above
# Procedure: as §1
row,Binder,SPOT peptide array binding signal intensity
1,RKRRTHLRLPLIRSN,268

# Target: ScSla1-D3
# Assay: as above
# Procedure: as §1
row,Binder,SPOT peptide array binding signal intensity
1,RKRRTHLRLPLIRSN,9.5

# Target: SpAbp1-D1
# Assay: as above
# Procedure: as §1
row,Binder,SPOT peptide array binding signal intensity
1,RKRRTHLRLPLIRSN,91.2

# Target: SpBbc1
# Assay: as above
# Procedure: as §1
row,Binder,SPOT peptide array binding signal intensity
1,RKRRTHLRLPLIRSN,2.5

# Target: SpBzz1-D1
# Assay: as above
# Procedure: as §1
row,Binder,SPOT peptide array binding signal intensity
1,RKRRTHLRLPLIRSN,189
